Test [1] concerns the target T1, Serine/threonine-protein kinase Nek9 (Homo sapiens) (UniProt Q8TD19).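 Note: each value is a mean percent inhibition of NEK9.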
T1 sequence (whole entry): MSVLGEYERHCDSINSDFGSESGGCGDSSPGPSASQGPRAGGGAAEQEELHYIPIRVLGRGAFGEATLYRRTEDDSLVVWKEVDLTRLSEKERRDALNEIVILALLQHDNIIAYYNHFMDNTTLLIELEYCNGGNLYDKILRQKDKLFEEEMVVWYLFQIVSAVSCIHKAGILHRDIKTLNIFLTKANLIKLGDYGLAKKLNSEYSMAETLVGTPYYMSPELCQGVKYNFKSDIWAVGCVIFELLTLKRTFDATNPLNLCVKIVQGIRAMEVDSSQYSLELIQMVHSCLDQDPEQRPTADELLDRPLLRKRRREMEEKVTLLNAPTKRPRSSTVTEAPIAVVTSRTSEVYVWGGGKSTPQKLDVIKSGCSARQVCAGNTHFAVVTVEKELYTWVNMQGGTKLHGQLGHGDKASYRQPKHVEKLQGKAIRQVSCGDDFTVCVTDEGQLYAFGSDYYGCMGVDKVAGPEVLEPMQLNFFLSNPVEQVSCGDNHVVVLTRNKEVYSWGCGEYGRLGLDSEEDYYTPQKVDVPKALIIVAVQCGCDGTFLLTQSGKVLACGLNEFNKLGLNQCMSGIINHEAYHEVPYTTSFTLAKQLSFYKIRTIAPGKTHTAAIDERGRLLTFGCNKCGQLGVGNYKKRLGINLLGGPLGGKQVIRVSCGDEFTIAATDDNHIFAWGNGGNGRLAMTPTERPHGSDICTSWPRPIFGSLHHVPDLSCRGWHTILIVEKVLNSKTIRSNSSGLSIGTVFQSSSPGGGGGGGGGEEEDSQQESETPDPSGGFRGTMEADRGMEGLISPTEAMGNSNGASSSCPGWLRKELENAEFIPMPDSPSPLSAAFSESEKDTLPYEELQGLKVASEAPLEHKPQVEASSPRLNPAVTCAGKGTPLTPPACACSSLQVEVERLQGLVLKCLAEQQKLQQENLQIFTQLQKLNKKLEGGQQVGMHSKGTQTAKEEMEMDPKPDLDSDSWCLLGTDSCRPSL
As to conditions: at 1 µM.

For test [2], the target named is Serine/threonine-protein kinase PLK1 (Homo sapiens) (UniProt P53350). As to conditions: at 0.1 µM.
The target is the same in test [3]. As to conditions: at 1 µM.
Test [4] addresses T2, Dual specificity protein kinase TTK (Homo sapiens) (UniProt P33981).
T2 sequence (whole entry): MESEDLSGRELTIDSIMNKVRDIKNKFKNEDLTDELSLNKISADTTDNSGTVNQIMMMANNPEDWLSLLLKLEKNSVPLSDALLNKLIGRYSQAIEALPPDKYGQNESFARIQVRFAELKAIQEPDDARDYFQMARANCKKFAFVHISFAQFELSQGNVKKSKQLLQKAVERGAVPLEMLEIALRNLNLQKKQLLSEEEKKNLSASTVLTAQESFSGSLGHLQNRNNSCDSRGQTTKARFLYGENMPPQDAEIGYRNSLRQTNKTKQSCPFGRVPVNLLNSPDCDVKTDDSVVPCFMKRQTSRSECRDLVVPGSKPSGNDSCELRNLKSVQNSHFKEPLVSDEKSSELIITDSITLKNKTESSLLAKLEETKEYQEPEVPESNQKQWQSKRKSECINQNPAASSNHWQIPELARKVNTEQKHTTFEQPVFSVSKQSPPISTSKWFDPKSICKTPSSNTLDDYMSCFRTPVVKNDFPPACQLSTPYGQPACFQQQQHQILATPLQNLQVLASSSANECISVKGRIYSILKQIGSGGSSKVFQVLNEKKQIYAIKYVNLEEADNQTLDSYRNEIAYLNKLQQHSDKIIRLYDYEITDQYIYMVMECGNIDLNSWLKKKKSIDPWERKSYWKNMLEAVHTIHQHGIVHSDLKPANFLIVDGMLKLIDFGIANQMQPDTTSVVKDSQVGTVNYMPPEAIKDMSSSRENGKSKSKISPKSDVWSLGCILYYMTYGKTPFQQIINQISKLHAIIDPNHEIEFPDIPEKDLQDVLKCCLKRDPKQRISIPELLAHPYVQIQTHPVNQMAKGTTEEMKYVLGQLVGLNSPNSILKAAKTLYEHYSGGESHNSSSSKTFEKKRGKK
As to conditions: at 0.1 µM.

Test [5] concerns T3, Receptor-type tyrosine-protein kinase FLT3 (Homo sapiens), P36888 [D835Y].
T3 sequence (whole entry): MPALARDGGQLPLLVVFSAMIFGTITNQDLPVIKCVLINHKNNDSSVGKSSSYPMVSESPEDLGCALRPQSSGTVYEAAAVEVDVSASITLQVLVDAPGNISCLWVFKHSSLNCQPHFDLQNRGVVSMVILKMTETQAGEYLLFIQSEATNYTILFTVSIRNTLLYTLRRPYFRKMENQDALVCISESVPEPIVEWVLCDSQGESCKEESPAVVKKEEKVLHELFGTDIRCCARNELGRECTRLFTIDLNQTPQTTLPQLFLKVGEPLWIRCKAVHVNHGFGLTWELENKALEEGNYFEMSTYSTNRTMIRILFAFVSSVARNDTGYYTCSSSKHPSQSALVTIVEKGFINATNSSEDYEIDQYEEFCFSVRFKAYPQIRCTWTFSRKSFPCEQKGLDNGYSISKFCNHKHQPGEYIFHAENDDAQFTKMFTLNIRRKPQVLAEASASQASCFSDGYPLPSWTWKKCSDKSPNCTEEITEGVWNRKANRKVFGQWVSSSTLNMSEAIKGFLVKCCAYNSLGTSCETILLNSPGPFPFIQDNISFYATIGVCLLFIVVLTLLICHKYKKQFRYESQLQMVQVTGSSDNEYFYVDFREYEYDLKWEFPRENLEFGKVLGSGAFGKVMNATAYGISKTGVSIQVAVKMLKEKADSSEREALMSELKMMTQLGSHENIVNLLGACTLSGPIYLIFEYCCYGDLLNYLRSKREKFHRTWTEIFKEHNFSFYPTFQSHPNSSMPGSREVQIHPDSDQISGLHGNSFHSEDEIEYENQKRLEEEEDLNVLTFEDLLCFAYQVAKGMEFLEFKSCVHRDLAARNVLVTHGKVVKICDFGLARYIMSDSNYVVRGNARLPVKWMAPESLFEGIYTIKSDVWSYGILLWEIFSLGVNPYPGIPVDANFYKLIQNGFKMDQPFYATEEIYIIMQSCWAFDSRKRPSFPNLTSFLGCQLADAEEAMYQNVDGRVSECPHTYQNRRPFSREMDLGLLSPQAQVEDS
Conditions: at 1 µM.

Test [6] deals with Vascular endothelial growth factor receptor 3 (Homo sapiens) (UniProt P35916). As to conditions: at 0.1 µM.
Chain of Vascular endothelial growth factor receptor 3 (Homo sapiens) (P35916 whole entry): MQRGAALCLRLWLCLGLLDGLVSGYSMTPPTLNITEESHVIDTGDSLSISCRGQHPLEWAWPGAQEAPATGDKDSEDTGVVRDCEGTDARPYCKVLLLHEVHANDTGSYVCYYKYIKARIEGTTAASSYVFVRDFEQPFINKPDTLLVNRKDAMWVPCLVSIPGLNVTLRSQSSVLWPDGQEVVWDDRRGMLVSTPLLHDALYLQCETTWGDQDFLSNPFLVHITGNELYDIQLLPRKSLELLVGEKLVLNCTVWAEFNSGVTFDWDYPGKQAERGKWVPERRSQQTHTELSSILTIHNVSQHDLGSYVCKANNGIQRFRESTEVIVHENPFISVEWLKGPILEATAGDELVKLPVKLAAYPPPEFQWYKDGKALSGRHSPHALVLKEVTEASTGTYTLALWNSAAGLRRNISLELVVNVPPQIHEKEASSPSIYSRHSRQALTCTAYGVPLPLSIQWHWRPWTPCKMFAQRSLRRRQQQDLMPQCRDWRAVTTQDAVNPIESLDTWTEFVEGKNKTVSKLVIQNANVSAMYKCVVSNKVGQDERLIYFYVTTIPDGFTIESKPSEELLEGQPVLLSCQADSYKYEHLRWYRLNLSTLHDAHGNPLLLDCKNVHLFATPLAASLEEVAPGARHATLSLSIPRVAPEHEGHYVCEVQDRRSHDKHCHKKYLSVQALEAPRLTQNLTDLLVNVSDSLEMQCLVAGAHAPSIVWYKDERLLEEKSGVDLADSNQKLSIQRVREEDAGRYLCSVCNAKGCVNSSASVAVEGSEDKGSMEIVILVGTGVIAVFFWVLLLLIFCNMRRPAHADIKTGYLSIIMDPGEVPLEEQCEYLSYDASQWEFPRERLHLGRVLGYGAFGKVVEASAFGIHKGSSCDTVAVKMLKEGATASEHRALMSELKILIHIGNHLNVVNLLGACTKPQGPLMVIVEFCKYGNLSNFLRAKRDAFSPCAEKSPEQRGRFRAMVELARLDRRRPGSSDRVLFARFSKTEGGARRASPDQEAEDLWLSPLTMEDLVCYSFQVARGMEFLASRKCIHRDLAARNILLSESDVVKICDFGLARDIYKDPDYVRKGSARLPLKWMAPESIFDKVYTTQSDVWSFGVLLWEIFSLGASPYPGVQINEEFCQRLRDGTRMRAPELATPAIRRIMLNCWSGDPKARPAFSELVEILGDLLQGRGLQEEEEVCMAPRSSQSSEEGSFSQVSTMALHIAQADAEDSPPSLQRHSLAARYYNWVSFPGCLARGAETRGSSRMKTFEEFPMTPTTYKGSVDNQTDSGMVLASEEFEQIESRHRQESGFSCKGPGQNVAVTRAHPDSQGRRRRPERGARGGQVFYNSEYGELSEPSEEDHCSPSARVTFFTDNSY
Test [7] shares this target. As to conditions: at 1 µM.
In test [8] the target is Macrophage colony-stimulating factor 1 receptor (Homo sapiens) (UniProt P07333). As to conditions: at 0.1 µM.
Chain of Macrophage colony-stimulating factor 1 receptor (Homo sapiens) (P07333 whole entry): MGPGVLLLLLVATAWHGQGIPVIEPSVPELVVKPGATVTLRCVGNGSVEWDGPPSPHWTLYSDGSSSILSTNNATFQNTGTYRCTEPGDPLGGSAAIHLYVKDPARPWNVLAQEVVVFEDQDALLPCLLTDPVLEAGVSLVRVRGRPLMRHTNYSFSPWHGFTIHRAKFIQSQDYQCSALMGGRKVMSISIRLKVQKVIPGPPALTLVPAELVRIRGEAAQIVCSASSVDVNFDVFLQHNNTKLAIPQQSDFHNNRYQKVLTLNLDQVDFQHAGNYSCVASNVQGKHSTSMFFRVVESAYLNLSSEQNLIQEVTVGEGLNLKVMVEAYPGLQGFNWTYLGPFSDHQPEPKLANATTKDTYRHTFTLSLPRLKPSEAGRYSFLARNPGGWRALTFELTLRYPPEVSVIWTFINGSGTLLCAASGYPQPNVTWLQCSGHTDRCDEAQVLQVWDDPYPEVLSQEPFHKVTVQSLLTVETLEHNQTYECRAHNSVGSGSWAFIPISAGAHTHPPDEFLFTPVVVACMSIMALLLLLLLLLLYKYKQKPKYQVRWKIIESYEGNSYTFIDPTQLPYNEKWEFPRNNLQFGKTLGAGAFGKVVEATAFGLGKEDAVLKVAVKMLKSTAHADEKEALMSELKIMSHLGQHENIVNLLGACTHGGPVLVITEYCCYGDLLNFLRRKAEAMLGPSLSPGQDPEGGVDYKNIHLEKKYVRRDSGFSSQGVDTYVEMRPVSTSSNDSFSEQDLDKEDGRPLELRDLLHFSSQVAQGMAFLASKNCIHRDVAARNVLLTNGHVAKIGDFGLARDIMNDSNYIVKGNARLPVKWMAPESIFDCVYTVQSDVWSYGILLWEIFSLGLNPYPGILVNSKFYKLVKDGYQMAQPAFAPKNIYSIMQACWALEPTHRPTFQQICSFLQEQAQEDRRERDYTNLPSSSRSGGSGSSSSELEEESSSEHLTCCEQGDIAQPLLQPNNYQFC
Test [9] has the same target. As to conditions: at 1 µM.
Test [10] addresses Tyrosine-protein kinase Fyn (Homo sapiens) (UniProt P06241). Conditions: at 0.1 µM.
Test [11] has the same target. Conditions: at 1 µM.
For test [12], the target named is Tyrosine-protein kinase HCK (Homo sapiens) (UniProt P08631). As to conditions: at 0.1 µM.
The target is the same in test [13]. As to conditions: at 1 µM.
For test [14], the target named is Insulin-like growth factor 1 receptor (Homo sapiens) (UniProt P08069). Conditions: at 0.1 µM.
Test [15] has the same target. As to conditions: at 1 µM.
Test [16] has as its target Insulin receptor (Homo sapiens) (UniProt P06213). As to conditions: at 0.1 µM.
For test [17] the target is unchanged. Conditions: at 1 µM.
For test [18], the target named is Insulin receptor-related protein (Homo sapiens) (UniProt P14616). As to conditions: at 0.1 µM.
Chain of Insulin receptor-related protein (Homo sapiens) (P14616 27-742 limits assumed): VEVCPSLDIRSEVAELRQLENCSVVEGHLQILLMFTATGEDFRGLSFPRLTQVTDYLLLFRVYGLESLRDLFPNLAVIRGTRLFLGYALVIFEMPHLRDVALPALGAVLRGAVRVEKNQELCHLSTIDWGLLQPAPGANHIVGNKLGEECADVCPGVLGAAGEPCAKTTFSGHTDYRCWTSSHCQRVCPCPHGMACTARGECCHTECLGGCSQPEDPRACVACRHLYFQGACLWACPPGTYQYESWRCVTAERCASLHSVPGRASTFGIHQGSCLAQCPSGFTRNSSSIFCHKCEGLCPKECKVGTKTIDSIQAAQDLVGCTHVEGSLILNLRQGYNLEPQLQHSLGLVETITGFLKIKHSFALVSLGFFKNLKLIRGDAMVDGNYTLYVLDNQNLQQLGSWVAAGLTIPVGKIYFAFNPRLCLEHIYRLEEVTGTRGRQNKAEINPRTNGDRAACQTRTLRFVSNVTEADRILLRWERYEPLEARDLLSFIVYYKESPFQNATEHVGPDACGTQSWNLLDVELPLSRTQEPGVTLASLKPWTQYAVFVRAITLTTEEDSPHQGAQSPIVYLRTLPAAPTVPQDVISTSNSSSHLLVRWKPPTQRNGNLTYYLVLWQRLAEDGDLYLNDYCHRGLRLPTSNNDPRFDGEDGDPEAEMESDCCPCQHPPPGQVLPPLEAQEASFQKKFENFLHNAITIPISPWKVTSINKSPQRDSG
Chain of Insulin receptor-related protein (Homo sapiens) (P14616 747-1297 limits assumed): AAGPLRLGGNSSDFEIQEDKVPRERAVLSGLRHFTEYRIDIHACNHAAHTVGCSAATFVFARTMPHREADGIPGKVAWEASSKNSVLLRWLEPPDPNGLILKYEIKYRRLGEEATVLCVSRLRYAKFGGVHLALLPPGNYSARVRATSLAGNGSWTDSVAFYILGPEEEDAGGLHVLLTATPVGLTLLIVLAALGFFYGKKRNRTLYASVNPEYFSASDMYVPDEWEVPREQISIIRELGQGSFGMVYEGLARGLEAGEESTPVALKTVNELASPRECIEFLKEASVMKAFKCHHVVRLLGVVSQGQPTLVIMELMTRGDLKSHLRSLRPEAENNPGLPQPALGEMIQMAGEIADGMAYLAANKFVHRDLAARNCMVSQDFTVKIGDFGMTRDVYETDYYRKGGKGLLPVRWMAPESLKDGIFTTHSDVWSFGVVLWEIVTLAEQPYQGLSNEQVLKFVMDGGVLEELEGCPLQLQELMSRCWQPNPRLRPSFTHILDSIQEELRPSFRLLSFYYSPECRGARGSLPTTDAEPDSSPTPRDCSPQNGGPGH
Test [19] shares this target. Conditions: at 1 µM.
Test [20] has as its target T4, Tyrosine-protein kinase ITK/TSK (Homo sapiens) (UniProt Q08881).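 Note: mean percent inhibition of ITK from the GSK PKIS screen.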
T4 sequence (whole entry): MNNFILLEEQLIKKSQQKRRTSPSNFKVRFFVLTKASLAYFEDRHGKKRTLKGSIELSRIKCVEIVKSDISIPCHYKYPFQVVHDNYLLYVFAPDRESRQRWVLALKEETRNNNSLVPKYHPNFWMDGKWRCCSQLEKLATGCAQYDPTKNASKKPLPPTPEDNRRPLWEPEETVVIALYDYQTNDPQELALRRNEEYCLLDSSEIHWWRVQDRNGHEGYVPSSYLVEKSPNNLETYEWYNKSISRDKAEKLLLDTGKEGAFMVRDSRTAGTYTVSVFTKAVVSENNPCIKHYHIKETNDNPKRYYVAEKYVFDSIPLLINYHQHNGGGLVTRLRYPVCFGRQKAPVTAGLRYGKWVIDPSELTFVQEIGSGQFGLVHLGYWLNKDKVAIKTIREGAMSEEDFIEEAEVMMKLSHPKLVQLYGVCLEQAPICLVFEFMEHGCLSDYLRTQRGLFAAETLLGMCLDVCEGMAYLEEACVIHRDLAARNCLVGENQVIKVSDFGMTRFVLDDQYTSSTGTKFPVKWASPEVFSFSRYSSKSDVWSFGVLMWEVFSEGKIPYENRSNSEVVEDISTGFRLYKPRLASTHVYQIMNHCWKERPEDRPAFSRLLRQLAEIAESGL
Conditions: at 0.1 µM.

In ChEMBL document CHEMBL1961873, “Compounds: GSK PKIS; Assays: Nanosyn kinase panel” (2012) one finds inhibition data, which are given here for six compounds.

Several values for one entry are separate records, joined by “and”; a condition that tells them apart may be missing. Identical values can stand only once.

Chain of Insulin receptor (Homo sapiens) (P06213 28-758 limits assumed): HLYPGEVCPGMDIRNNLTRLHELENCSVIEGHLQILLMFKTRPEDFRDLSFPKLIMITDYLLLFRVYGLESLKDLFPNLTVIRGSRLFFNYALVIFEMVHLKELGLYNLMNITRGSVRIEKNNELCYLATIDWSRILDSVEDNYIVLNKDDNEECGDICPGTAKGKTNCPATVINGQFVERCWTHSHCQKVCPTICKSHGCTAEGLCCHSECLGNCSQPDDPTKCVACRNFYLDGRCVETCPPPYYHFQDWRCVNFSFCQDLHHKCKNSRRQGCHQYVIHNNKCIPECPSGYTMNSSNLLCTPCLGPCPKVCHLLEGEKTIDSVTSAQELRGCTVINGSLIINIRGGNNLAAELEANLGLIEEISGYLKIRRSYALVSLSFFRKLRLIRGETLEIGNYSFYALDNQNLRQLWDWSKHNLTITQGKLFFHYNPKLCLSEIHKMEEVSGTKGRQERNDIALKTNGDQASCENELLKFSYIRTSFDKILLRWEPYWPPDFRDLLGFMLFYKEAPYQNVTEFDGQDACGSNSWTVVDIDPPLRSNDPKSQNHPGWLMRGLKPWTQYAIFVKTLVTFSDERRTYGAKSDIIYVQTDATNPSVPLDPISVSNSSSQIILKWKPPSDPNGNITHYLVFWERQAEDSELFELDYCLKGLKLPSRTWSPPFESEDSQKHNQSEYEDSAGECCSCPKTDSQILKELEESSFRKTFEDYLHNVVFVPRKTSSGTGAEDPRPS
Chain of Insulin receptor (Homo sapiens) (P06213 763-1382 limits assumed): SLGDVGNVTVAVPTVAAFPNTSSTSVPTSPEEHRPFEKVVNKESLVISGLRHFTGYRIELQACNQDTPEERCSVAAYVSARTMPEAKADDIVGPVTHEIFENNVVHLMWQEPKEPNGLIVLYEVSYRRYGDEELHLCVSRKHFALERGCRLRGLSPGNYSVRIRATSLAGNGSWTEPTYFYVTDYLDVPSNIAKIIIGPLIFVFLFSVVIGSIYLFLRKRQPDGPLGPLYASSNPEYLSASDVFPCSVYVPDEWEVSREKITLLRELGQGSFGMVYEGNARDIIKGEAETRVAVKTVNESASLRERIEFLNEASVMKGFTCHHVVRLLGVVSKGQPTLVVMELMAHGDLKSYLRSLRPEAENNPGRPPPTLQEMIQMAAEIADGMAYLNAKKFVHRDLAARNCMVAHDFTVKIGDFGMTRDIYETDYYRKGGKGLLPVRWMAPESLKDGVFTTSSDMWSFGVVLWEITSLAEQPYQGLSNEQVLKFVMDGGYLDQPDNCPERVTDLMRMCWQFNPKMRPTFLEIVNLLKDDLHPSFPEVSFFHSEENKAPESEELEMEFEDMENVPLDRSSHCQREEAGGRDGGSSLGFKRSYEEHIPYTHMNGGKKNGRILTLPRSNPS

Consider `CCS(=O)(=O)c1ccc(OC)c(Nc2ncc(-c3cccc(C(C)=O)c3)o2)c1`, for which the inhibition was found to be 3.45% in [1]; 2.42% in [2]; 2.98% in test [3]; 5.81% in test [4]; 87.2% in test [5]; 10.7% in test [6]. In addition, the inhibition in test [7] came to 47.3%; in test [8], 10.2%; in test [9], 34.7%; in [10], 26.4%; in test [11], 71.4%; in [12], 11%. Further, the inhibition in test [13] stood at 71.2%; in [14], 1.64%; in test [15], 3.11%; in test [16], 2.36%; in test [17] it was 2.68%; in test [18] it was 2.22%. The inhibition was found to be 3.18% in test [19] and 0.98% in test [20].

For the compound `Cn1c(-c2nonc2N)nc2cnccc21`, the inhibition in [1] was found to be 10.4%; in [2], 4.28%; in test [3] it was 5.16%; in test [4] it was 5.36%; in test [5] it was 6.27%; in test [6] it was 2.31%. In addition, the inhibition was -0.12% in [7]; -0.13% in test [8]; 4.58% in [9]; 1.61% in test [10]; 2.28% in [11]; 6.35% in test [12]. For the same compound, the inhibition in [13] is 6.33%; in test [14], 1.93%; in [15] it was 3.66%; in test [16], 5.09%; in [17] it was 6.68%; in test [18], 2.16%. For the same compound, the inhibition was -0.85% in test [19] and 1.03% in test [20].

In the case of `COc1cccc(Nc2nccc(-c3cnn4ncccc34)n2)c1`, the inhibition in [1] was 26.1%; in test [2] it was 3.48%; in test [3] it was 21.3%; in [4], 4.85%; in test [5] it was 52.3%; in [6], -0.16%. The inhibition in [7] came to 30.2%; in test [8], 50.4%; in [9] it was 90.9%; in [10] it was 1.46%; in test [11] it was 16.2%; in test [12], 7.25%. For the same compound, the inhibition in [13] is 17.4%; in test [14] it was 14.5%; in test [15], 52.4%; in test [16], 10.9%; in test [17] it was 54.2%; in [18], 3.8%. The inhibition in [19] was 15.4%; in test [20], 1.26%.

Regarding `CCn1c(-c2nonc2N)nc2cncc(C(=O)NCCNC)c21`, the inhibition in [1] was found to be 11.9%; in test [2] it was 6.23%; in test [3], 5.87%; in test [4], 9.43%; in [5], 3.12%; in test [6] it was 1.03%. The inhibition was 3.05% in [7]; -0.11% in test [8]; 3.41% in [9]; 2.35% in [10]; 2% in [11]; 4.96% in test [12]. Also, the inhibition in test [13] amounted to 6.37%; in test [14], 1.12%; in test [15], 5.76%; in [16], 5.87%; in test [17], 15.3%; in [18] it was 3.26%. Moreover, the inhibition in test [19] was 5.53%; in [20], -0.27%.

Turning to `Nc1nccc(-c2c(-c3ccc(F)cc3)ncn2C2CCNCC2)n1`, the inhibition in test [1] is 3.57% and -1.29%; in test [2] it was -0.73% and -0.83%; in test [3], 0.68% and 2.5%; in test [4] it was -4.46% and 0.75%; in test [5] it was 4.31% and -2.1%; in [6], 0.55% and 1.51%. The inhibition in test [7] is -0.68% and 1.04%; in test [8], -0.4% and 1.93%; in test [9], 0.46% and 3.61%; in test [10] it was -0.69% and 0.67%; in test [11], 1.62% and 4.51%; in test [12], -2.39% and 2.85%. The inhibition in [13] was 2.05% and 5.24%; in [14], -2.26% and -0.62%; in test [15] it was -1.54% and 3.61%; in [16], -1.93% and 3.33%; in test [17], 1.25% and 4.93%; in test [18] it was -5.25% and 0.92%. Also, the inhibition in test [19] is -4.64% and -1.2%; in test [20] it was -0.56% and 0.6%.

`CS(=O)(=O)Nc1ccc(-c2cc(-c3ccccc3)cc(C(N)=O)c2N)cc1`: the inhibition in test [1] is 1.82%; in [2], 0.78%; in [3] it was 3.05%; in test [4] it was 3.79%; in test [5] it was -1.74%; in [6], 11.7%. Also, the inhibition is 14.7% in test [7]; 1.42% in test [8]; 9.05% in test [9]; 1.39% in test [10]; -0.83% in [11]; 2.58% in [12]. Further, the inhibition in [13] was 4.51%; in test [14], 15.8%; in test [15], 8.99%; in [16] it was 4.43%; in test [17] it was 3.29%; in test [18], -1.45%. For the same compound, the inhibition in test [19] stood at 0.85%; in [20], 0.8%.

The term inhibition denotes the relative decrease from the control value, in per cent.
